A selection: hits, their analogues and other compounds. The true share with any hit is near 2.1%.
miR-21 act = qHTS Assay for Modulators of miRNAs and/orActivators of miR-21; HeLa miR-21 FLuc reporter, luciferase, 48 h; Potency, µM (top dose mostly 38.3 µM), for the others: at the top dose activity change, positive = activation, actives largely listed as activators; 340,000 tested, under 10 active; AID 2288, 2010;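 note: % of control where 0% means no effect; miR-21 action dims this reporter so a rising signal means less miR-21 action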
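Using DMEM plus 10% FBS, HeLa miR-21-FLuc cells are incubated with test compounds (final up to about 40uM) for 48 hours; firefly luciferase signal is then imaged following reagent-mediated lysis.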
A549 tox-1 = Nrf2 qHTS screen for inhibitors: counterscreen for cytotoxicity; A549 ARE-Fluc cells, CellTiter-Fluor viability, 18-24 h; Potency, µM (highest dose often 46 µM), for the others: top-dose activity change, negative = cytotoxicity, actives largely listed as inhibitors; actives 0.16% (n = 390,000); AID 504648, 2011; note: potency is the fitted concentration of half-maximal effect; % is set by controls: 0 for no effect and ±100 for the full control effect
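Cytotoxicity counterscreen: CellTiter-Fluor fluorescence was measured in A549 ARE_Fluc cells after 18-24 h of compound exposure in a concentration series. The subsequent BugLite luminescent read reports ARE-luciferase activity.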
Glioma ERSR ind = qHTS for Inducers of the Endoplasmic Reticulum Stress Response (ERSR) in Human Glioma: qHTS. U87-MG GRP78 promoter luciferase reporter, 16 h. Potency, µM, for inactives: at the top dose activation, actives largely listed as activators. actives 0.02% (n = 420,000); note: potency is the fitted concentration of half-maximal effect; series mostly up to about 76 µM; % of control where 0% means no effect; nearly all actives have a fitted effect of over 35% in size
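ERSR induction read as luciferase luminescence (Bright-Glo, 10 min at room temperature) in stably transfected human U87-MG glioma cells exposed to compounds for 16 h, using GRP78 as sensor.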
Nrf2 block = Nrf2 qHTS screen for inhibitors | AID 504444, 2011 | A549 ARE-Fluc reporter, luciferase luminescence, 18-24 h | actives 2.1% (n = 360,000) | Potency, µM (top dose mostly 46 µM), without a hit: top-dose activity change, negative = inhibition, hits mostly inhibitors; note: potency is the fitted concentration of half-maximal effect; % is set by controls: 0 for no effect and ±100 for the full control effect; nearly all actives have a fitted effect of over 60% in size
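Nrf2 activity is the BugLite luminescence, read 15 min after reagent at room temperature, following CellTiter-Fluor cytotoxicity readout (30 min, 37C). Compound titrations were applied for 18-24 h to 5000 A549 ARE_Fluc cells/well in 5% FBS OPTI-MEM.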
PTAP TSG101 blk = qHTS Assay for Iinhibitors of HIV-1 Budding by Blocking the Interaction of PTAP/TSG101 | Tumor susceptibility gene 101 protein (Homo sapiens), Q99816 | Fluorescence polarization, FITC-PTAP peptide / Tsg101 binding | Potency, µM (doses to about 115 µM), inactives show at the highest dose activity change, negative = inhibition, hits mostly inhibitors | 340,000 tested, under 10 active; active = well fitted inhibition curve with a large enough effect in the main read-out, with a control signal flat, not every such curve was filed as active; inconclusive = small, poorly fitted or top-dose-only effect, or effect the other way, or a change in a side signal; inactive = no such curve, though single readings can be large or run the other way; note: potency is the fitted concentration of half-maximal effect; % of control where 0% means no effect
Target sequence (Q99816 whole entry, looked up): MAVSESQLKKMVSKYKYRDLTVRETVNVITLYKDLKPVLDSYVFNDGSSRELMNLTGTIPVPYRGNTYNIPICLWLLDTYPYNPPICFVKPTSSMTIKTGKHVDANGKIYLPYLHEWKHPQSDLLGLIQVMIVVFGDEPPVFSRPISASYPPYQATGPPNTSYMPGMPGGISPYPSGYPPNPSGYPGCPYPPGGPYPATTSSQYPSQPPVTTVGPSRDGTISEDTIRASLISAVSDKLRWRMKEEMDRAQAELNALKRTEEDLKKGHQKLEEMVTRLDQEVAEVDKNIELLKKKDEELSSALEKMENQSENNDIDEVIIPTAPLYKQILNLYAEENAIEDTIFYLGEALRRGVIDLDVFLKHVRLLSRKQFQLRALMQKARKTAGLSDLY
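FP read-out: FITC-PTAP peptide, 50 nM final, binding Tsg101 binding domain, 10 uM final; 20 min, r.t.; 10 mM HEPES pH 7.5, 0.15 M NaCl, 0.01% Tween 20, 3 mM EDTA, 0.1 mM TCEP.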
Nrf2 ARE act = qHTS of Nrf2 Activators. Potency, µM (titrated, usually from 46.1 µM), without a hit: at the highest dose activation, most hits filed as activators. actives 0.31% (n = 410,000). AREc32 ARE-luciferase reporter (MCF7-derived line), luminescence, 24 h. AID 624171, 2012; note: potency is the fitted concentration of half-maximal effect; % of control where 0% means no effect; nearly all actives have a fitted effect of over 65% in size
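Cells of the AREc32 ARE-luciferase line are plated in OPTI-MEM containing 5% FBS and left overnight at 37 deg C. Compounds are pinned in, incubation continues 24 hr, and firefly luciferase signal is then measured.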
FLuc enzyme inh = Nrf2 qHTS screen for inhibitors: Purified Fluc Biochemical Counterscreen for Hit Validation; shares compounds with Nrf2 block; purified firefly luciferase, luminescence inhibition; Potency, µM (doses to about 57.5 µM), without a hit: top-dose activity change, negative = inhibition, actives largely listed as inhibitors; actives 4% (n = 1,400); note: potency is the fitted concentration of half-maximal effect; % is set by controls: 0 for no effect and ±100 for the full control effect; nearly all actives have a fitted effect of over 65% in size
A549 tox-2 = Nrf2 qHTS screen for inhibitors: A549 ARE-Fluc Cytotoxicity Counterscreen for Hit Validation | shares compounds with Nrf2 block | A549 ARE-Fluc cells, cytotoxicity counterscreen | Potency, µM (doses to about 46.1 µM), inactives show at the top dose activity change, negative = cytotoxicity, most hits filed as inhibitors | actives 2% (n = 1,400);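 note: potency is the fitted concentration of half-maximal effect; cells exposed to compounds for 18 to 24 hours; % is set by controls: 0 for no effect and ±100 for the full control effect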
Nrf2 ARE inh = Nrf2 qHTS screen for inhibitors: Nrf2 A549 ARE-Fluc Confirmation Assay for Hit Validation. shares compounds with Nrf2 block. A549 ARE-firefly luciferase reporter, luminescence. Potency, µM (doses to about 46.1 µM), for the others: top-dose activity change, negative = inhibition, actives largely listed as inhibitors. actives 74% (n = 1,400). AID 720524, 2013; note: potency is the fitted concentration of half-maximal effect; % is set by controls: 0 for no effect and ±100 for the full control effect; nearly all actives have a fitted effect of over 65% in size
Starred values were filed as active, the others as inactive; u = inconclusive; x = no result shown; [ ] = another dose, or the depositor's remark. Unless noted, calls come from the whole dose curve; as a rule, active = well fitted curve in the direction sought with a large enough effect; inconclusive = small, poorly fitted or top-dose-only effect, or another doubt; inactive = no such curve, though single readings can be large; an effect the other way counts as inactive or inconclusive.

SMILES	miR-21 act	A549 tox-1	Glioma ERSR ind	Nrf2 block	PTAP TSG101 blk	Nrf2 ARE act	FLuc enzyme inh	A549 tox-2	Nrf2 ARE inh
O=C1NC(=Nc2ccccc2Cl)S/C1=C\c1cccc([N+](=O)[O-])c1	5%	-2%	1%	29%	-5%	u	x	x	x
O=C(Nc1cccc(S(=O)(=O)Nc2ccc(Cl)cc2)c1)c1ccccn1	x	u	0%	8.2µM*	-3%	0%	-9%	4%	x
Cc1ccc(-c2nnc(Nc3ccc(CC(N)=O)cc3)c3ccccc23)cc1	6%	-2%	1%	-6%	-17%	5%	x	x	x
CCN(CC)S(=O)(=O)c1cc(NC(=O)CNc2cccc(S(=O)(=O)N3CCOCC3)c2)ccc1C	x	-20%	-5%	0.58µM*	-3%	0%	0%	-16%	3.7µM*
O=C(CNc1cc(S(=O)(=O)N2CCCC2)ccc1OCC(F)(F)F)Nc1cccc(C(F)(F)F)c1	26%	-19%	-4%	7.3µM*	-4%	-1%[9.22 µM]	0%	-18%	13µM*
O=C1CCc2cc(S(=O)(=O)Nc3ccc4c(c3)CCC4)ccc2N1	x	3%	x	u	x	x	x	x	x
Cc1ccc(Nc2nc(C#N)nc(NC3CCCC3)n2)cc1	x	-1%	x	18%	x	x	x	x	x
COc1ccc(OCC(=O)N/N=C(\C)c2cccs2)cc1	-6%	23%	-5%	6%	-1%	0%	x	x	x
Cc1ccc(SCc2c(-c3ccccc3)nn(C)c2Cl)cc1	8%	14%	-1%	-27%	-3%	0%	x	x	x
CC(=O)c1c(C)[nH]c(C(=O)OCCCCN2C(=O)c3ccccc3C2=O)c1C	13%	-19%	-5%	5.8µM*	-4%	1%	1%	-6%	x
CN1/C(=C\C(=O)C[n+]2ccc(C(=O)c3ccccc3)cc2)C(C)(C)c2ccccc21	18%	-19%	-6%	5.2µM*	2%	0%	-1%	-17%	5.2µM*
CN(Cc1ccccc1)C(=O)c1ccc(NC(=O)Cc2ccc(NC(=O)C3CCCN(C(=O)CCc4ccccc4)C3)cc2)cc1 (stereo not given)	x	-11%	-1%	2.6µM*	-1%	1%	-10%	-11%	1.6µM*
C/C(=N\NC(=O)COc1ccccc1-c1ccccc1)c1ccccn1	16%	u	-7%	4.6µM*	1%	u	0%	-7%	1.3µM*
C(=C\c1ccc2ccccc2n1)/c1ccccc1	17%	0%	-9%	u	-1%	16%	3%	u	7.3µM*
Cc1nnc(-c2ccccc2)o1	-1%	2%	-3%	-7%	-7%	0%	x	x	x
CC(C)CCOc1cccc(OCC(=O)Nc2ccncc2)c1	27%	1%	-4%	9.2µM*	-3%	3%	-17%	-4%	3.7µM*
